Among the data in PubChem BioAssay AID623870 (Broad Institute, 2012) are inhibition values, retold here.

About 2,600 (0.67%) of roughly 390,000 compounds were called active. The entries come from a sample that favours actives as a whole. Values without a mark were called inactive.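 Rule for the calls: active = mean inhibition of replicates at least 50% and at least half of replicates each reaching 50%; inconclusive = half or more replicates reach 50% but mean below 50%; inactive = the rest.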

This assay concerns the target Transforming acidic coiled-coil-containing protein 3 (Homo sapiens) (UniProt Q9Y6A5). The assay is described as follows: disruptors of ARNT/TACC3 protein interaction, primary screen, biochemical, AlphaScreen, single concentration (AID 623870).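 Note: 0% = complete ARNT plus TACC3 wells and 100% = ARNT alone without TACC3.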 As to conditions: AlphaScreen His-ARNT PAS-B/GST-TACC3 binding, luminescence; at 9.99 µM; hits give high values; TACC3 fragment carries E629A point mutation.
Regarding `C[C@H]1CN([C@@H](C)CO)S(=O)(=O)c2ccc(-c3ccncc3)cc2O[C@@H]1CN(C)C(=O)CC1CC1`, the inhibition is -7.68%. In the case of `c1ccc(-c2cn3c(n2)CCc2ccc4cccnc4c2-3)cc1`, the inhibition is 64.1% (active). In the case of `C[C@@H]1CN([C@@H](C)CO)C(=O)c2cc(C3=CCCC3)cnc2O[C@@H]1CN(C)C(=O)Cc1ccncc1` it was 3.47%; in that of `COc1ccccc1S(=O)(=O)N1CC[C@H]2[C@@H](CO)N(C)c3ccc(C#Cc4ccccc4)cc3[C@H]21`, 9.34%; in that of `O=C(Nc1ccc(S(=O)(=O)N2CCOCC2)cc1)c1ccc2ncsc2c1`, 8.14%. In the case of `C[C@@H]1CCCCO[C@H](CN(C)C(=O)CCC(F)(F)F)[C@H](C)CN([C@H](C)CO)C(=O)c2cc(NC(=O)NC3CCCCC3)ccc2O1` it was -7.47%. In the case of `CC(=O)N1[C@@H](CO)[C@H](c2ccccc2)[C@@H]1CN(C)C(=O)CN1CCOCC1` it was -11.7%. For `CN1C(=O)c2cc(NC(=O)c3cnccn3)ccc2OC[C@@H]2O[C@H](CC(=O)NC3CCC3)CC[C@@H]21`, the inhibition is -9.79%. Next, `CCc1cccc(NC(=O)COC(=O)c2cc(=O)c3ccccc3o2)c1`: -1.51%. Next, `C[C@H](CO)N1C[C@H](C)[C@H](CN(C)C(=O)c2cnccn2)Oc2cc(C3=CCCC3)ccc2S1(=O)=O`: 1.21%; `CC(NC(=O)c1ccco1)C(=O)Nc1nc(-c2ccccn2)cs1` (stereo not drawn): 65.4% (active); `CCC(=O)N1C[C@H]2[C@@H](c3ccccc31)[C@H](CO)N2Cc1ccccc1F`: -4.33%. In the case of `CCOc1ncccc1C(=O)NCCc1ccc(OC)cc1` it was 3.87%; in that of `Cc1noc(C)c1NC(=O)N[C@H]1C=C[C@@H](CC(=O)Nc2ccccc2)O[C@H]1CO`, -3.76%; in that of `O=C(C[C@@H]1CC[C@H]2[C@@H](COC[C@@H](O)CN2C(=O)Nc2ccc(F)cc2)O1)NCC1CC1`, 1.68%.

On to `Cc1ccc(S(=O)(=O)N2C[C@@H](O)COC[C@@H]3O[C@@H](CC(=O)N[C@H]4CCN(Cc5ccccc5)C4)CC[C@H]32)cc1`, for which the inhibition was -6.23%. Next, `CCOC(=O)C1CCN(S(=O)(=O)c2c(C)noc2C)CC1`: -6.32%. In the case of `CN(C[C@@H]1[C@H](c2ccccc2)[C@@H](CO)N1Cc1ccccn1)S(C)(=O)=O` it was 29.6%; in that of `COCCCNC(=O)Cn1cc(C(=O)C2CC2)c2ccccc21`, 1.82%. Next, `Cc1c(NC(=O)CSc2cccc3cccnc23)c(=O)n(-c2ccccc2)n1C`: 93.2% (active); `O=C(N[C@H]1CC[C@H](CCNS(=O)(=O)c2ccc(F)cc2)O[C@H]1CO)c1cccc(F)c1`: 3.52%.

Turning to `O=C(Nc1nncs1)c1cccc(S(=O)(=O)N2CCCCC2)c1`, the inhibition is -5.27%. As to `C=CCOc1ccc(/C=N/NC(=O)C(C)Sc2ccccn2)cc1OCC` (stereo not drawn), the inhibition is 14.2%.

Regarding `C[C@H](CO)N1C[C@H](C)[C@H](CN(C)Cc2ccncc2)Oc2ncc(C#CCC3CCCCC3)cc2C1=O`, the inhibition is -1.21%. Next, `C[C@H](CO)N1C[C@H](C)[C@H](CN(C)CC2CC2)OCCCC[C@H](C)Oc2ccc(NS(=O)(=O)c3cccs3)cc2C1=O`: -8.86%. Next, `Cc1cc(F)ccc1S(=O)(=O)N1CCCOC1CNC(=O)C(=O)NCCC1=CCCCC1` (stereo not drawn): 3.52%; `COCCNC(=O)Cn1cc(C(=O)c2cccs2)c2ccccc21`: -1.09% (active). With `COC(=O)C[C@H]1C[C@H]2c3cc(NC(=O)NC4CCCCC4)ccc3O[C@H]2[C@H](CO)O1`, the inhibition was -2.98%. For `O=C(CN1C(=O)C2C3C=CC(C3)C2C1=O)Nc1nc(-c2ccccn2)cs1` (stereo not drawn), the inhibition was 73.4% (active). Consider `COCC(=O)N1C[C@@H](C)[C@H](OC)CN(C)C(=O)c2ccc(NC(=O)c3ccc(OC)cc3)cc2OC[C@@H]1C`, for which the inhibition is -7.16%. On to `O=C(C[C@@H]1CC[C@@H]2[C@H](COC[C@@H](O)CN2Cc2ccccc2)O1)NCCc1ccccc1`, for which the inhibition was 0.273%. Next, `CC(C)NC(=O)N1[C@@H]2c3ccc(-c4ccc(F)cc4)c(=O)n3C[C@@H]2[C@@H](CO)[C@@H]1C(=O)N1CCOCC1`: 17.2%. In the case of `C[C@@H]1CN([C@H](C)CO)C(=O)c2cc(NC(=O)Cc3cn(C)c4ccccc34)ccc2O[C@@H]1CN(C)S(=O)(=O)c1cccs1`, the inhibition was -11.1%. Regarding `O=C(CCCO)N/N=C/c1cc(Br)ccc1O`, the inhibition is 80.7% (active). Next, `O=C(NNC(=S)Nc1ccccc1)c1cccc(S(=O)(=O)N2CCOCC2)c1`: 0.545%. As to `COc1ccccc1NC(=O)N(C)C[C@@H]1Oc2ncc(C#CCC(C)C)cc2C(=O)N([C@@H](C)CO)C[C@@H]1C`, the inhibition is -5.04%.

As to `CCNC(=O)[C@H]1[C@H](CO)[C@H]2Cn3c(ccc(-c4cccc(OC)c4)c3=O)[C@H]2N1Cc1nccs1`, the inhibition is -9.07%. Next, `COc1cc(C(=S)NCc2ccccc2)cc(Br)c1O`: 49.6% (active); `CO[C@@H]1CN(C)C(=O)c2cc(NC(=O)C3CC3)ccc2OC[C@@H](C)N(Cc2nccs2)C[C@@H]1C`: -5.42%; `Cc1ccc(OCC(=O)N2CCN(C(=O)c3cccnc3)CC2)cc1`: -5.09%. Next, `O=C(NC1CCCC1)[C@H]1[C@H](CO)[C@H]2Cn3c(ccc(-c4ccccc4F)c3=O)[C@@H]1N2C(=O)CC1CC1`: -1.58%; `C[C@@H]1CN([C@H](C)CO)S(=O)(=O)c2ccc(C#CCN(C)C)cc2O[C@@H]1CN(C)C(=O)CN(C)C`: -1.64%. In the case of `CCN(C[C@@H]1[C@H](c2ccccc2)[C@@H](CO)N1CC1CC1)C(=O)c1ccccn1` it was 1.43%; in that of `C[C@@H]1CN([C@@H](C)CO)C(=O)c2cc(NC(=O)CCCN(C)C)ccc2O[C@@H](C)CCCCO[C@H]1CN(C)C(=O)Nc1cccc2ccccc12`, 39.5% (active). Turning to `COc1ccccc1-c1cnc2c(c1)C(=O)N([C@H](C)CO)C[C@@H](C)[C@@H](CN(C)Cc1ccncc1)O2`, the inhibition was -5.7%.

As for `Cc1cc(C(=O)NC2CCN(Cc3ccccc3)CC2)n[nH]1`, the inhibition was -0.213%. Next, `Cc1[nH]n(-c2cccc(Cl)c2)c(=O)c1/C=N/n1c(C)nc2ccccc2c1=O`: 46.7% (active); `COc1ccc(CNC(=O)COc2cccnc2[N+](=O)[O-])cc1`: -14.8%; `CO[C@H](CN(C)C(=O)c1cnccn1)[C@@H](C)CN([C@@H](C)CO)S(=O)(=O)c1ccc(C)cc1`: 3.1%.

For `O=C([C@H]1[C@H](CO)[C@H]2Cn3c(ccc(-c4ccccc4)c3=O)[C@@H]1N2Cc1cccnc1)N1CCOCC1`, the inhibition is 42.2%. In the case of `C/C=C/c1cnc2c(c1)C(=O)N([C@H](C)CO)C[C@H](C)[C@@H](CN(C)S(=O)(=O)c1ccccc1F)O2` it was -4.04%; in that of `O=C(COc1ccccc1F)Nc1nc(-c2ccccn2)cs1`, 69.7% (active). Turning to `CCc1n[nH]c(=S)n1/N=C/c1c[nH]c2ccc(Br)cc12`, the inhibition is -4.96%. In the case of `CCC(=O)Nc1ccc2c(c1)OC[C@H](C)N(C(=O)c1ccncc1)C[C@H](C)[C@H](OC)CN(C)C2=O` it was 6.95%; in that of `O=C(C[C@@H]1CC[C@@H]2[C@H](COC[C@@H](O)CN2Cc2ccc(Cl)cc2)O1)NCc1ccccc1Cl`, 1.65%; in that of `O=C(NC1=CC(=O)c2ccccc2C1=O)c1ccccc1`, 2.4% (active). Next, `C/C=C/c1ccc([C@H]2[C@@H](CO)N(S(C)(=O)=O)[C@@H]2CN(C)C(=O)CC)cc1`: 7.87%. In the case of `COc1ccc(S(=O)(=O)N2CCOCC2)c(C)c1C`, the inhibition is -0.167%. Next, `C[C@@H]1CN([C@@H](C)CO)C(=O)c2cc(C#CC3CCCCC3)cnc2O[C@H]1CN(C)S(=O)(=O)c1ccccc1`: 10.2%. In the case of `Cc1ccccc1CSc1nnc(-c2ccccn2)n1N` it was 54.4% (active); in that of `COc1ccc(CN(C)C[C@H]2Oc3c(NC(=O)c4ccncc4)cccc3C(=O)N([C@H](C)CO)C[C@@H]2C)cc1`, -4.67%; in that of `CN1C(=O)c2cc(NS(=O)(=O)c3ccc(Cl)cc3)ccc2OC[C@H]2O[C@@H](CC(=O)O)CC[C@H]21`, 4.03%. As to `CC(OC(=O)CN1C(=O)COc2ccccc21)C(=O)NCc1ccc(F)cc1` (stereo not drawn), the inhibition was -23.2%.

As to `COc1ccc(C)cc1NC(=O)CSc1nnc2ccc(-c3ccccn3)nn12`, the inhibition was 12.1%. For the compound `C[C@H]1CN([C@@H](C)CO)C(=O)c2cc(C3=CCCCC3)cnc2O[C@H]1CN(C)Cc1ccncc1`, the inhibition was -9.48%. Next, `CN1C(=O)c2cc(NC(=O)Nc3ccccc3Cl)ccc2OC[C@H]2O[C@H](CC(=O)NCCCN3CCOCC3)CC[C@H]21`: -6.44%; `O=C1c2cccc3cccc(c23)C(=O)N1CCCCCc1n[nH]c(=S)o1`: 28.3% (active). In the case of `O=C(Nc1ccccc1)Oc1cccc2cccnc12` it was -7.89%; in that of `O=C(NCCCn1ccnc1)c1cc(-c2ccccc2)on1`, 1.74%; in that of `COc1cccc(NC(=O)Nc2ccc3c(c2)C(=O)N(C)C[C@@H](OC)[C@H](C)CN(CC2CC2)[C@H](C)CO3)c1`, -0.496%. In the case of `COc1ccc(Cc2nnc(N/N=C/c3ccccc3O)[nH]c2=O)cc1OC` it was 58.3% (active); in that of `COCC(=O)N1[C@H](CNC(=O)c2ccccn2)[C@H](c2ccccc2)[C@@H]1CO`, 0.322%. Take `Cc1ccc(S(=O)(=O)N2CC(C)N(S(C)(=O)=O)C2)cc1` (stereo not drawn): the inhibition was -0.994%.
